M1 antag – blocks human M1 muscarinic receptor; AID 588852; 360,000 compounds, 1.3% hits; CHO-K1 hM1, Fluo-8 calcium fluorescence, ACh EC80 antagonist; inhibition, % at 3 µM;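 active = percent inhibition above its own plate's cutoff, namely the mean of that plate's compound wells plus 3 SD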;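 also: peak over basal fluorescence ratio during 140 s after agonist addition; 0% = ACh EC80 plus DMSO and 100% = DMSO alone without agonist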
Target sequence (P11229 whole entry, looked up): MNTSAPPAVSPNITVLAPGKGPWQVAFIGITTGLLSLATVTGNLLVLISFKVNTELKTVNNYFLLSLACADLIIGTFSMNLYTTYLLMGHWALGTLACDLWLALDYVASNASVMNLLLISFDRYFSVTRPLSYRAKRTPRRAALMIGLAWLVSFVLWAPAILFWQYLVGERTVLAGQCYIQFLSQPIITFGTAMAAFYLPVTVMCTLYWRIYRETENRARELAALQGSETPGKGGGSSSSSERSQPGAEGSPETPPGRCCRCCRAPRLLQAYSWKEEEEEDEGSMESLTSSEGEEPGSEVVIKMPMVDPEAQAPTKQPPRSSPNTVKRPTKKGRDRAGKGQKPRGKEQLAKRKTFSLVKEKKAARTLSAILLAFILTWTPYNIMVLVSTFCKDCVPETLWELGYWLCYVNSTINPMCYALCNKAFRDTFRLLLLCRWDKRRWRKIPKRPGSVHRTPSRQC
CHO-K1 Ca antag – nonselective inhibitor or artifact in parental CHO-K1 cells; ATP-induced calcium, Fluo-8 fluorescence; inhibition, % at 3 µM; 360,000 compounds, 0.6% hits; AID 602250;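 active = inhibition above a per-plate cutoff, the plate's mean sample inhibition plus 3 SD, cut at about 24% in these data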;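 also: 0% = DMSO plus EC80 ATP and 100% = DMSO alone without ATP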
M1 ag – human M1 muscarinic receptor agonism | P11229 | CHO-K1 hM1, Fluo-8 calcium fluorescence, agonist mode; 0% DMSO, 100% acetylcholine EC100 | activation, % at 3 µM | 360,000 compounds, 0.33% hits;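 active = activation above the run's mean compound activation plus 3 SD, cut at about 16% in these data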;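 also: peak over basal fluorescence ratio within a 140 s kinetic read after compound addition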
CHO-K1 Ca PAM – counter-screen for M1 PAMs: effect in parental CHO-K1 cells. ATP EC20, Fluo-8 calcium fluorescence; 0% at ATP EC20, 100% at ATP max. activation, % at 3 µM. 360,000 compounds, 0.02% hits. AID 602247;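 active = activation above the run cutoff, the mean activation of all test compounds plus 3 SD, cut at about 40% in these data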;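 also: peak over basal fluorescence ratio in a 140 s read after ATP addition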
CHO-K1 Ca ag – M1 agonist counterscreen hit in parental CHO-K1 cells; Fluo-8 calcium fluorescence; scaled to maximal ATP response, vehicle zero; 360,000 compounds, 0.48% hits; activation, % at 3 µM; in the data active = activation above about 15%;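 also: untransfected CHO-K1 host cells lacking M1 receptor as counterscreen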
CHRM1 PAM – potentiates human M1 receptor response to acetylcholine. 360,000 compounds, 0.088% hits. CHO-K1 hM1, Fluo-8 calcium fluorescence, ACh EC20; 0% = ACh EC20, 100% = maximal ACh. activation, % at 3 µM; in the data active = activation above about 19%, passing the limit was not always enough
Numbers without * were called inactive; · = not tested or not shown. Shown are actives, neighbours in structure and some others; about 2.3% of the full set was active somewhere.

SMILES	M1 antag	CHO-K1 Ca antag	M1 ag	CHO-K1 Ca PAM	CHO-K1 Ca ag	CHRM1 PAM
Cc1ccc(S(=O)(=O)N2[C@@H](c3ccc(F)cc3)C(C(=O)O)=C[C@H]2CC2CCCC2)cc1	11.4	17.2	-3.9	-7.9	0.2	-3.9
CCCCn1c(N)c(N(CC)C(=O)C(c2ccccc2)c2ccccc2)c(=O)[nH]c1=O	-10.6	-12.6	-0.7	21.1	1.2	12.3
O=C(NN=Cc1ccc(F)cc1)c1cccc(S(=O)(=O)N2CCCC2)c1	35.6*	-0.6	-5.1	-4.8	1.1	-16.0
CC(=O)Nc1ccc(Nc2ncnc3c2cnn3-c2cccc(C)c2)cc1	5.1	-8.0	-3.4	7.2	0.5	-0.5
Cn1c(=O)c(NCCc2ccccc2)c2c3c(cccc31)C(=O)c1ccccc1-2	80.3*	70.5*	166.3*	-7.4	124.5*	-20.4
Cc1ccc(OCCSc2nc3ccccc3n2CC(=O)O)cc1	-8.7	2.5	-5.1	-5.1	0.7	5.8
N#CCc1ccccc1C(=O)OCC(=O)N(Cc1ccccc1)Cc1ccccc1	17.2	-9.5	-4.4	5.4	4.5	-3.2
O=C(CSC(=S)N1CCN(c2ccccc2)CC1)Nc1nc(-c2ccccc2)c(-c2ccccc2)o1	3.6	5.2	-4.9	8.9	0.3	8.1
COc1ccc(S(=O)(=O)NCCC(=O)OCc2cc(=O)oc3cc(C)ccc23)cc1[N+](=O)[O-]	47.9*	34.4*	-1.0	-12.6	10.8	-15.6
CC[C@@H](C)[C@@H]1CN([C@@H](CN2CCC[C@H]2CN2C(N)=NC[C@H]2C(C)C)C(C)C)C(=N)N1CCc1ccc(Cl)c(Cl)c1	30.1	9.8	-11.6	-11.5	0.0	-24.6
Cc1noc(C)c1C(=O)N1CCC1(C)C(=O)NS(=O)(=O)c1ccccc1Cl (stereo not drawn)	-11.7	-6.1	-1.1	13.1	1.2	5.3
COC(=O)c1ccc(-n2c(C)cc(C(=O)CSc3cccc[n+]3[O-])c2C)cc1	-8.8	-2.1	-4.3	7.5	16.1*	7.1
CN1CCN(CCC=C2c3ccccc3Sc3ccc(S(=O)(=O)N(C)C)cc32)CC1	-13.0	-2.7	-3.4	-3.0	2.2	-8.9
CC(=O)Nc1cccc(NC(=O)CCN2C(=O)c3ccccc3S2(=O)=O)c1	-11.9	1.6	4.1	4.0	-0.1	6.2
Cc1ccc(C)c(S(=O)(=O)N2CCN(c3nc(-c4cccnc4)nc4ccccc34)CC2)c1	27.5*	-14.2	-4.3	4.9	3.9	-12.3
COc1ccc(C(=O)/C=C2\C(=O)Nc3ccc(Br)cc32)cc1	20.2	13.3	19.2*	9.3	3.6	11.9
O=C(CNc1ccc(Br)cc1)NNC1=NCCC1	-13.0	-10.2	-7.5	25.6	1.0	13.3
COCCN1CCC(CNCc2cn[nH]c2-c2ccc(C)c(C)c2)C1 (stereo not drawn)	-4.5	-10.8	-6.6	10.1	0.0	4.4
CCCCCc1ccc(OCCOCCn2c[n+](C)c3ccccc32)c(CCCCC)c1	79.3*	10.4	3.0	17.8	0.3	-30.5
Cc1ccc(-c2cc(C(=O)N/N=C/c3c(C)nn(C)c3C)c3ccccc3n2)c(C)c1	-9.6	24.5*	1.5	-5.5	-0.2	6.6
CNC(=O)CSc1nnnn1CCCOC	43.2*	-11.3	-2.7	17.1	0.6	0.2
Cc1cccc(NC(=S)NNc2cccc(Cl)c2)c1	-14.6	3.0	-1.2	5.9	-0.1	13.0
Cc1ccc(Nc2nc(N)nc(N)c2N=O)cc1C	-4.8	-2.1	13.1	10.1	0.4	4.2
Cc1ccc(-n2c(O)c(C=NCc3ccccn3)c3ccccc3c2=O)cc1	2.1	3.9	-8.3	8.0	0.1	4.6
Fc1cccc(Cc2noc(CN3CCCN(C4Cc5ccccc5C4)CC3)n2)c1	93.3*	-10.6	-12.8	19.7	1.1	-33.7
SMILES	M1 antag	CHO-K1 Ca antag	M1 ag	CHO-K1 Ca PAM	CHO-K1 Ca ag	CHRM1 PAM
COc1cc(-c2noc(C)c2-c2ccc3[nH]ccc3c2)cc(OC)c1OC	6.7	-10.8	-2.1	2.3	1.5	3.3
CC(C)CN(C(=O)COC(=O)CSc1ccccc1F)c1c(N)n(Cc2ccccc2)c(=O)[nH]c1=O	-10.8	60.6*	-2.1	-6.6	0.8	7.5
O=C1CCC/C=C/C[C@H](CC(=O)N(CCO)Cc2ccccc2)C(=O)N[C@@H](Cc2ccccc2)CO1	-2.7	-15.0	-10.4	16.2	0.3	4.2
COc1cc(C(=O)Nc2ccc(-n3cnnn3)c(C)c2)cc(OC)c1OC	-3.4	24.4*	3.2	-7.0	0.8	3.0
CCOC(=O)C1CCN(Cc2ccc(N(C)C)cc2)CC1	4.3	41.1*	-1.5	-3.5	-0.3	2.2
COc1cccc(N(C(=O)c2cccs2)c2nc3ccccc3s2)c1	1.7	26.3*	-1.9	-8.5	-0.3	1.8
O=S(=O)(Nc1cccc(-c2ccc3nncn3n2)c1)c1cc(F)ccc1F	5.1	0.7	-5.8	3.0	0.7	-2.9
Cc1csc(NC(=O)C2(C)CCN2C(=O)C(C)C)c1C#N (stereo not drawn)	-12.7	-11.0	-0.4	4.0	0.2	7.4
Cc1noc(/C=C/c2ccco2)c1S(=O)(=O)N1CCC(C(=O)NC(C)c2ccccc2)CC1 (stereo not drawn)	-10.7	22.5	-5.3	-3.0	0.4	8.7
CC(C)(O)C#Cc1ccc(CN2CCN(C3CCCC3)C(CCO)C2)cc1 (stereo not drawn)	52.6*	-19.4	-7.2	11.9	3.0	-22.2
COc1ccc2cc(CNCCOCCOCCNCc3ccc4cc(OC)ccc4c3)ccc2c1	17.1	2.5	-2.1	0.8	8.6	-12.3
N#C/C(=C\c1c(Oc2ccccc2F)nc2ccccn2c1=O)C(=O)NC1CCS(=O)(=O)C1 (stereo not drawn)	-15.1	-13.2	-0.9	-19.4	0.9	7.8
CCN(CC)CCSC(=O)C(c1ccccc1)c1ccccc1	100.6*	-5.2	-8.7	20.6	0.8	-26.4
Cc1ccc(N/N=C(\C#N)C(N)=S)c(C)c1	10.5	10.0	5.6	-11.5	8.6	-6.8
COc1ccc(NC(=S)N2CCN(C(c3ccccc3)c3ccccc3)CC2)cc1OC	37.9*	5.3	-8.2	1.9	0.1	-25.4
CCN(CC)c1ccc(N)cc1	15.9	8.2	-3.6	-11.6	4.3	-10.9
CNCCC1Sc2ccccc2Oc2ccccc21 (stereo not drawn)	-6.6	-17.1	-13.8	31.5	0.9	-6.7
O=C(CCc1nnc(C2(c3ccc(Cl)cc3)CCC2)o1)N1CCCC(O)C1 (stereo not drawn)	-4.0	-9.9	-3.3	3.1	1.5	3.3
COc1ccc(-c2cc(C(F)(F)F)nc(SCCC(=O)NCc3ccccc3)n2)cc1	-12.2	28.9*	-1.4	-5.6	-0.5	9.4
CCOc1ccc(S(=O)(=O)N2CCN(C(=O)CCOc3ccccc3C)CC2)cc1	-5.1	-9.3	-4.0	3.5	3.1	1.2

High-throughput results from PubChem BioAssay.
